PubChem BioAssay (NCATS)
Several values for one entry are separate records, joined by “and”; a condition that tells them apart may be missing. Identical values can stand only once. Inconclusive results are not listed. Activity calls are given as the source filed them. Unless noted, the call rests on the fitted dose curve; in most records, active means well fitted curve in the direction sought with a large enough effect; inconclusive means small, poorly fitted or top-dose-only effect, or another doubt; inactive means no such curve, though single readings can be large; an effect the other way counts as inactive or inconclusive.

Legend:
[1] = molecular target: Cellular tumor antigen p53 (Homo sapiens) (UniProt P04637); assay: Primary qHTS for small molecule compounds that upregulate eGFP-tagged delta133p53alpha (in N-terminal) cells. (AID 2060322); details: NCI-H358 eGFP-delta133p53alpha fluorescence, 24 h; activation: active compounds read high; further: nearly all actives have a fitted effect of over 75% in size; further: potency means the concentration at half of the fitted maximal effect;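 on activation: cells pre-induced with doxycycline then dosed without doxycycline; series mostly up to about 56 µM; 0% = DMSO vehicle and 100% = reference activator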
Summary of the method: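 NCI-H358 cells pre-induced 24 h with 10 ng/ml doxycycline for eGFP-delta133p53alpha, plated dox-free and exposed 24 h at 37C to titrated compounds. Fixed, Hoechst-stained; gated GFP peak intensity by laser scanning cytometry, normalized to DMSO (0%) and 57.5 uM 5-azacytidine (100%).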

[2] = molecular target: Aldehyde dehydrogenase, mitochondrial (Homo sapiens) (UniProt P05091); assay: qHTS for Inhibitors of the Aldehyde Dehydrogenase Family (ALDH2) Confirmatory screens (AID 2061303; active means well fitted inhibition curve with a large enough effect; title and protocol of this record describe different tests; further: nearly all actives have a fitted effect of over 45% in size; further: potency means the concentration at half of the fitted maximal effect)
[3] = qHTS for Inhibitors of the Aldehyde Dehydrogenase Family (ALDH1A2, ALDH1A3, ALDH2, ALDH3A1) (AID 2061307); further: nearly all actives have a fitted effect of over 50% in size; on Potency: test system not described further here; potency means the concentration at half of the fitted maximal effect
[4] = molecular target: Aldehyde dehydrogenase, mitochondrial (Homo sapiens) (UniProt P05091); assay: qHTS for Inhibitors of the Aldehyde Dehydrogenase Family (ALDH2) Primary screen (AID 2061308);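 further: plate controls were vehicle for no effect and reference inhibitor for full effect; nearly all actives have a fitted effect of over 55% in size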
[5] = molecular target: Retinaldehyde dehydrogenase 3 (Homo sapiens) (UniProt P47895); assay: qHTS for Inhibitors of the Aldehyde Dehydrogenase Family (ALDH1A3) Primary screen (AID 2061315);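 further: plate controls were DMSO vehicle for no effect and reference inhibitor for full effect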
[6] = molecular target: Aldehyde dehydrogenase 1A1 (Homo sapiens) (UniProt P00352); assay: qHTS for Inhibitors of the Aldehyde Dehydrogenase Family (ALDH1A1) Confirmatory screens (AID 2061316); further: nearly all actives have a fitted effect of over 65% in size; further: potency means the concentration at half of the fitted maximal effect
[7] = BET inhibitor-based combinations targeting novel dependencies in MECOM-rearranged (r) AML: SET-2 cell line (AID 2202231); details: SET-2 AML cells viability, CellTiter-Glo luminescence, 48 h; viability: active compounds read low, concentration not given here; further: potency means the concentration at half of the fitted maximal effect; nearly all actives have a fitted effect of over 35% in size
Summary of the method: (§1)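 Here, 11-point titrations of each agent were applied to 500 seeded cells and incubated 48 hr; CellTiter-Glo signal, scaled against DMSO and empty wells, was integrated as AUC, then Z-scored within the individual line.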

[8] = BET inhibitor-based combinations targeting novel dependencies in MECOM-rearranged (r) AML: MV-4-11 cell line (AID 2202233); further: potency means the concentration at half of the fitted maximal effect; nearly all actives have a fitted effect of over 45% in size
Summary of the method: (§2)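 Normalized to DMSO and empty-well controls, the luminescence data from CellTiter-Glo after 48 hr drug exposure were fitted across 11 concentrations. Reported metrics are area under the dose-response curve and its Z-transformed form.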

[9] = BET inhibitor-based combinations targeting novel dependencies in MECOM-rearranged (r) AML: HNT-34 cell line (AID 2202234); further: potency means the concentration at half of the fitted maximal effect; nearly all actives have a fitted effect of over 35% in size
Summary of the method: as §2

[10] = BET inhibitor-based combinations targeting novel dependencies in MECOM-rearranged (r) AML: UCSD-AML1 cell line (AID 2202235); further: potency means the concentration at half of the fitted maximal effect; nearly all actives have a fitted effect of over 40% in size
Summary of the method: as §2

[11] = molecular target: Retinaldehyde dehydrogenase 3 (Homo sapiens) (UniProt P47895); assay: qHTS for Inhibitors of the Aldehyde Dehydrogenase Family (ALDH1A3) Confirmatory screens (AID 2061311); further: nearly all actives have a fitted effect of over 60% in size; further: potency means the concentration at half of the fitted maximal effect
[12] = molecular target: Retinaldehyde dehydrogenase 3 (Homo sapiens) (UniProt P47895); assay: qHTS for Inhibitors of the Aldehyde Dehydrogenase Family (ALDH1A3) Validation screen (AID 2061312); further: nearly all actives have a fitted effect of over 45% in size; further: potency means the concentration at half of the fitted maximal effect
[13] = molecular target: Retinal dehydrogenase 2 (Homo sapiens) (UniProt O94788); assay: qHTS for Inhibitors of the Aldehyde Dehydrogenase Family (ALDH1A2) Confirmation screens (AID 2061314); further: nearly all actives have a fitted effect of over 65% in size; further: potency means the concentration at half of the fitted maximal effect
[14] = BET inhibitor-based combinations targeting novel dependencies in MECOM-rearranged (r) AML: OCI-AML3 cell line (AID 2202232); details: Potency: OCI-AML3 viability; further: potency means the concentration at half of the fitted maximal effect; nearly all actives have a fitted effect of over 35% in size
Summary of the method: as §1

[15] = BET inhibitor-based combinations targeting novel dependencies in MECOM-rearranged (r) AML: AML-191 cell line (AID 2202236; further: potency means the concentration at half of the fitted maximal effect; nearly all actives have a fitted effect of over 35% in size)
Summary of the method: as §1

[16] = BET inhibitor-based combinations targeting novel dependencies in MECOM-rearranged (r) AML: AML-194 cell line (AID 2202237; further: potency means the concentration at half of the fitted maximal effect; nearly all actives have a fitted effect of over 40% in size)
Summary of the method: as §1

Sequence of Cellular tumor antigen p53 (Homo sapiens) (P04637 whole entry, looked up): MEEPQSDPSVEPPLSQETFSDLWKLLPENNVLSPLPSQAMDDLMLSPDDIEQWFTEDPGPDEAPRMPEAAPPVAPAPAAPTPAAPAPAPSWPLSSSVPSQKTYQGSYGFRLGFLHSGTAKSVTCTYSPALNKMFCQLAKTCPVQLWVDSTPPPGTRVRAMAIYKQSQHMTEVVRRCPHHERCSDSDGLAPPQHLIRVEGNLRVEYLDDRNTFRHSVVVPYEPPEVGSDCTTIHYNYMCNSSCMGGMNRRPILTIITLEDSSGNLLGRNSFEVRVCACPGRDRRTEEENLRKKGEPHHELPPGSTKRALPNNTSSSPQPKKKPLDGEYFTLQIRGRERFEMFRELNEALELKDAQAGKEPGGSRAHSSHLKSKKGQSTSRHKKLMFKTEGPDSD

CC1(C)CC(=O)c2c(C(F)(F)F)nn(-c3ccc(C(N)=O)c(NC4CCC(OC(=O)CN)CC4)c3)c2C1 (stereo not drawn)
active: Potency [7] 263 nM | Potency [8] 59 nM | Potency [9] 209 nM | Potency [10] 186 nM
inactive: activation [1] 38.8% and -1.67% | Potency [2] | Potency [3] | Potency [4] | Potency [5] | Potency [6]

O=C(CN1C2=NCCN2c2ccccc21)c1ccc(-c2ccccc2)cc1
active: Potency [2] 3.57 µM | Potency [3] 3.57 µM | Potency [11] 31.6 µM
inactive: activation [1] 7.16% | Potency [12] | Potency [13] | Potency [5]

CC(C)(C)Nc1nc(Nc2ccc(C(N)=O)cc2)cc(N)c1C#N
active: Potency [2] 7.08 µM | Potency [11] 15.8 µM | Potency [13] 3.57 µM | Potency [6] 14.2 µM
inactive: activation [1] 11% | Potency [4] | Potency [12] | Potency [5]

CCOC(=O)c1cccc(CNc2ccc(N(C)C(=O)Nc3ccccc3)cc2)c1
inactive: activation [1] -12.9% | Potency [2] | Potency [3] | Potency [11] | Potency [13] | Potency [6]

O=C(Nc1ccccc1)N1CCN(Cc2ccc3ccccc3n2)CC1
inactive: activation [1] 8.59% | Potency [2] | Potency [4] | Potency [11] | Potency [12] | Potency [13] | Potency [5] | Potency [6]

COc1ccc(NC(=O)c2ccc(-c3ccc(C(=N)N)cc3C)cc2)cc1N1CCN(C)CC1
inactive: activation [1] 8.11% | Potency [2] | Potency [3] | Potency [4]
active: Potency [6] 12.7 µM

CCCN1CCC=C(c2cc(-c3ccc(C)cc3)no2)C1
inactive: activation [1] 2.86% | Potency [2] | Potency [3] | Potency [5] | Potency [6]
active: Potency [12] 25.1 µM

COC(=O)c1ccc(O[C@@H]2O[C@H](CO)[C@@H](O)[C@H](O)[C@H]2O)c(OC)c1
active: Potency [11] 17.5 µM
inactive: activation [1] -13.4% | Potency [2] | Potency [4]

N[C@@H](CCNCc1ccc(Cl)cc1)C(=O)N1CCCCC1
inactive: activation [1] 1.91% | Potency [2] | Potency [3] | Potency [12] | Potency [13] | Potency [5] | Potency [6]

Cc1ncc(-c2ccnc(Nc3ccc(S(C)(=O)=O)cc3)n2)n1C(C)C
active: Potency [1] 3.06 µM and 2.69 µM | Potency [3] 11.3 µM | Potency [14] 2.35 µM | Potency [8] 590 nM | Potency [9] 1480 nM | Potency [10] 1320 nM | Potency [15] 1.18 µM | Potency [16] 1.86 µM
inactive: Potency [2] | Potency [4] | Potency [5] | Potency [6]

COc1cccc2cc(-c3nc(C4CCC(C(=O)O)CC4)n4ncnc(N)c34)[nH]c12 (stereo not drawn)
inactive: activation [1] 12.5% and 16.7% | Potency [2] | Potency [4] | Potency [5]
active: Potency [3] 3.57 µM | Potency [7] 2950 nM | Potency [14] 1.66 µM | Potency [8] 833 nM | Potency [9] 833 nM

CC(=O)Nc1sc2c(c1-c1nc3ccccc3s1)CNC2
inactive: Potency [5]
active: Potency [1] 26.9 µM | Potency [2] 11.3 µM | Potency [3] 7.12 µM | Potency [6] 6.34 µM

COc1ccnc(CCc2nc3ncccc3[nH]2)c1
inactive: activation [1] -5.73% | Potency [2] | Potency [3] | Potency [11] | Potency [13] | Potency [5] | Potency [6]

O=C1Nc2ccccc2-c2nc3ccccc3c(=O)n2-c2c(O)cccc21
inactive: activation [1] 23.2% | Potency [2] | Potency [3] | Potency [4] | Potency [5]

Fc1ccc(N2CCN(CCC3OCCc4ccccc43)CC2)cc1 (stereo not drawn)
inactive: activation [1] -6.21% | Potency [2] | Potency [3] | Potency [6]

Cc1cc2ncc(C(=O)NCC(C)(C)NCC(=O)N3CCC[C@H]3C#N)cn2n1
inactive: activation [1] -6.33% | Potency [2] | Potency [3] | Potency [11] | Potency [13]

Cc1csc2c(N[C@@H](C)CN3CCN(S(=O)(=O)c4ccc(Cl)c(Cl)c4)CC3)ncnc12
inactive: activation [1] -2.86% | Potency [5]
active: Potency [2] 12.6 µM | Potency [3] 708 nM and 224 nM | Potency [6] 8.96 µM

Cn1cnc(-c2nccc3c(=O)[nH]c(OCCCC(F)(F)F)nc23)c1
inactive: activation [1] -13.4% | Potency [2] | Potency [3] | Potency [13] | Potency [5] | Potency [6]

COc1ccc(-c2cc3onc(-c4ccncc4)c3c(=O)n2C)cc1
inactive: activation [1] -6.68% | Potency [2] | Potency [3] | Potency [5] | Potency [6]

COc1ccc(CCO[C@@H]2CCCC[C@H]2N2CC[C@@H](O)C2)cc1OC
inactive: activation [1] -0.477% | Potency [2] | Potency [3] | Potency [11] | Potency [13] | Potency [5] | Potency [6]

CC[C@H](CO)Nc1nc(NCc2ccc(-c3ccccn3)cc2)c2ncn(C(C)C)c2n1
inactive: Potency [2] | Potency [3] | Potency [5] | Potency [6]
active: Potency [1] 0.536 µM

NC1(c2ccc(NC(=O)c3ccnc(-c4cc(C(=O)O)ccn4)c3)cc2)CC1
inactive: activation [1] 15.7% | Potency [2] | Potency [3] | Potency [4] | Potency [5]

CCCCNC(=O)[C@@H]1Cc2ccccc2N1C(=O)[C@@H](N)CC
inactive: activation [1] -9.55% | Potency [2] | Potency [3] | Potency [11] | Potency [13] | Potency [5] | Potency [6]
